Here are results for 1 molecule from ChEMBL document CHEMBL1961873, “Compounds: GSK PKIS; Assays: Nanosyn kinase panel” (2012).

For assay [1], the target named is Sphingosine kinase 1 (Homo sapiens) (UniProt Q9NYA1). To be noted: at 1 µM.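 Further: mean SPHK1 inhibition value reported from the GSK PKIS kinase panel screen.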
The target in assay [2] is T1, Sphingosine kinase 2 (Homo sapiens) (UniProt Q9NRA0).
T1 sequence (whole entry): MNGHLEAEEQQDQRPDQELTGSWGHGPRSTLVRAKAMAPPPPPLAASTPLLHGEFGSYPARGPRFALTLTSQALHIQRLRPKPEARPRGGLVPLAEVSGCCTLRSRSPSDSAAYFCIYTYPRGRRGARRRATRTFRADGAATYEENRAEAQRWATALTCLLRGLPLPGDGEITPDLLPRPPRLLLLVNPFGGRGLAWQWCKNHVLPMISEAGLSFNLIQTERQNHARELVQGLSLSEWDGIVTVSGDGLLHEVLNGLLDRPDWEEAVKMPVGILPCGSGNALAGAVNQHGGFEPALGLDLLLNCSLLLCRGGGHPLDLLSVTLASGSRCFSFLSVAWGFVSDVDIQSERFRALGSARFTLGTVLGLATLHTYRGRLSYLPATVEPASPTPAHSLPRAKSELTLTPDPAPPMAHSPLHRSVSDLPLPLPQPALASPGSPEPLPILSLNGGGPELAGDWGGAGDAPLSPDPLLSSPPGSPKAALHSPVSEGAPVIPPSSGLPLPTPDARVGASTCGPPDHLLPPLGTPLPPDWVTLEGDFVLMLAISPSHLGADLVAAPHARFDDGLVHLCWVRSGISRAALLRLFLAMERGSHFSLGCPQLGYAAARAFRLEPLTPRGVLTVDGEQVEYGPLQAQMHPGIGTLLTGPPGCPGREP
To be noted: at 0.1 µM.

The target of assay [3] is T1, Sphingosine kinase 2 (Homo sapiens). The settings on record: at 1 µM.
Assay [4] deals with Casein kinase II subunit alpha (Homo sapiens) (UniProt P68400). To be noted: at 0.1 µM.
Sequence of Casein kinase II subunit alpha (Homo sapiens) (P68400 whole entry, looked up): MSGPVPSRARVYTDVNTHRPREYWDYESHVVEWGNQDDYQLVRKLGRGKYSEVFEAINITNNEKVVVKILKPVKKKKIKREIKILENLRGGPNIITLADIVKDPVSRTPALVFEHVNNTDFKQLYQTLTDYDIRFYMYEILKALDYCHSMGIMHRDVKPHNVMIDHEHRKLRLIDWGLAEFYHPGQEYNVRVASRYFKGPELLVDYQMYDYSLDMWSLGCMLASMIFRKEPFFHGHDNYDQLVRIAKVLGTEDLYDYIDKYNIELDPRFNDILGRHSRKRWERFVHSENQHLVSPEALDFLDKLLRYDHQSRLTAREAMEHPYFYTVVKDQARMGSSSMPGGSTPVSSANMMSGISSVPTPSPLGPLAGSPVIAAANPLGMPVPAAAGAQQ
The target is the same in assay [5]. The settings on record: at 1 µM.
The target in assay [6] is T2, Inhibitor of nuclear factor kappa-B kinase subunit alpha (Homo sapiens) (UniProt O15111).
T2 sequence (whole entry): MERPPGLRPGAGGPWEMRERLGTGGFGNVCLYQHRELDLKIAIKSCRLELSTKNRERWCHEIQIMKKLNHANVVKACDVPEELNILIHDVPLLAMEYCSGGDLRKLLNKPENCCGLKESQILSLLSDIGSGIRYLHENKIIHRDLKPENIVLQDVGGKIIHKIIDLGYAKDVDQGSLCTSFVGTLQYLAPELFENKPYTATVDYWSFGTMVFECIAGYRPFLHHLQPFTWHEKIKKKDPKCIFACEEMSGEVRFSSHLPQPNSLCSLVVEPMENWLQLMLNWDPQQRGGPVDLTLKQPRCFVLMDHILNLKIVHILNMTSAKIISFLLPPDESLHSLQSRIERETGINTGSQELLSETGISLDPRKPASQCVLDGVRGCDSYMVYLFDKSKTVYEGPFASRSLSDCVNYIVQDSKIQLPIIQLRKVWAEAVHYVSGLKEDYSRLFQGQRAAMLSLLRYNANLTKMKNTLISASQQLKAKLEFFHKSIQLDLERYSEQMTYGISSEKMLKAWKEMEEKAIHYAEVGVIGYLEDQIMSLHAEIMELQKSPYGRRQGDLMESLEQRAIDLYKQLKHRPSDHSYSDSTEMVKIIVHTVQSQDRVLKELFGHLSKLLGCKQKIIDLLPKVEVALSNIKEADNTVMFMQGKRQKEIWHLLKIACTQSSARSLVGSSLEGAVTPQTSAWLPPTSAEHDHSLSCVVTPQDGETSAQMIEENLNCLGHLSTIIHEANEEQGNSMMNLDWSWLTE
To be noted: at 0.1 µM.

Assay [7] has as its target T2, Inhibitor of nuclear factor kappa-B kinase subunit alpha (Homo sapiens). To be noted: at 1 µM.
The target of assay [8] is T3, Inhibitor of nuclear factor kappa-B kinase subunit beta (Homo sapiens) (UniProt O14920).
T3 sequence (whole entry): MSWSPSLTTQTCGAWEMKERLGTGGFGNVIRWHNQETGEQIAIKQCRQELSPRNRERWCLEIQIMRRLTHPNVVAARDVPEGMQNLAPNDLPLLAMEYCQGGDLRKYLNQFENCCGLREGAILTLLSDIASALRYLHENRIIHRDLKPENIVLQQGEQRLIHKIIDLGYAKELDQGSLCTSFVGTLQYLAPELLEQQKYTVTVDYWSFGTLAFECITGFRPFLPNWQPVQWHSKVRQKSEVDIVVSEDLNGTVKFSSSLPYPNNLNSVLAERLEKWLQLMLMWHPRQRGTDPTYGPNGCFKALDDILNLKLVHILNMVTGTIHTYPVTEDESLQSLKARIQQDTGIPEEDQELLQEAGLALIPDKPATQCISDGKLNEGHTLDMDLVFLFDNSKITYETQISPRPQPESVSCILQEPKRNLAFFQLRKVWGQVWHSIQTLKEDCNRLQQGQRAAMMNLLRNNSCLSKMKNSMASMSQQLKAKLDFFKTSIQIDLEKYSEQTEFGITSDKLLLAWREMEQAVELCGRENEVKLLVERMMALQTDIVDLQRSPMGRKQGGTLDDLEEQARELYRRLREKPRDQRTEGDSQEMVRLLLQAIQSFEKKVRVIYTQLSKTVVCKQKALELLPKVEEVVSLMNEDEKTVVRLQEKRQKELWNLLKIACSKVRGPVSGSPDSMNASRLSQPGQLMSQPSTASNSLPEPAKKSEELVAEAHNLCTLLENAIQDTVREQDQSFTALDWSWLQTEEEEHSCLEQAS
To be noted: at 0.1 µM.

The target in assay [9] is T3, Inhibitor of nuclear factor kappa-B kinase subunit beta (Homo sapiens). To be noted: at 1 µM.
The target of assay [10] is T4, Inhibitor of nuclear factor kappa-B kinase subunit epsilon (Homo sapiens) (UniProt Q14164).
T4 sequence (whole entry): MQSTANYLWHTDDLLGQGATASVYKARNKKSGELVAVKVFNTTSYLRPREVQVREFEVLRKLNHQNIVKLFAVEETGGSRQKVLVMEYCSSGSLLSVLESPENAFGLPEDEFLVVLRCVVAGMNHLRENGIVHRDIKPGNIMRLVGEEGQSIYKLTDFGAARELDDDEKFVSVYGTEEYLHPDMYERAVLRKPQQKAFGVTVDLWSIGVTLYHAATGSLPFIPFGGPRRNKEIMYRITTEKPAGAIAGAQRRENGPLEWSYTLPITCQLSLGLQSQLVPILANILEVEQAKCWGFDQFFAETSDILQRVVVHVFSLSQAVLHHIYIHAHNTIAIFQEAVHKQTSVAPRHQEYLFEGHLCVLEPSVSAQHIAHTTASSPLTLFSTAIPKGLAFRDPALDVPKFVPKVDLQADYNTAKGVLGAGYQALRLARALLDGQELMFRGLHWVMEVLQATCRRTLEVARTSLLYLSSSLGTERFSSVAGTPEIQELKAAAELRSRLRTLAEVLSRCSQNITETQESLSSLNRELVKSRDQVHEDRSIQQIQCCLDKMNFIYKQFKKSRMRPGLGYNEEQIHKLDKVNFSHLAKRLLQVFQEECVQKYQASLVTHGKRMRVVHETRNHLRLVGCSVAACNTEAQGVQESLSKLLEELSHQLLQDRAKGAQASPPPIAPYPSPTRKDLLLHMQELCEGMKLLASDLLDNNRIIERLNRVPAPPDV
To be noted: at 0.1 µM.

The target of assay [11] is T4, Inhibitor of nuclear factor kappa-B kinase subunit epsilon (Homo sapiens). The settings on record: at 1 µM.
The target of assay [12] is T5, Serine/threonine-protein kinase Nek1 (Homo sapiens) (UniProt Q96PY6).
T5 sequence (whole entry): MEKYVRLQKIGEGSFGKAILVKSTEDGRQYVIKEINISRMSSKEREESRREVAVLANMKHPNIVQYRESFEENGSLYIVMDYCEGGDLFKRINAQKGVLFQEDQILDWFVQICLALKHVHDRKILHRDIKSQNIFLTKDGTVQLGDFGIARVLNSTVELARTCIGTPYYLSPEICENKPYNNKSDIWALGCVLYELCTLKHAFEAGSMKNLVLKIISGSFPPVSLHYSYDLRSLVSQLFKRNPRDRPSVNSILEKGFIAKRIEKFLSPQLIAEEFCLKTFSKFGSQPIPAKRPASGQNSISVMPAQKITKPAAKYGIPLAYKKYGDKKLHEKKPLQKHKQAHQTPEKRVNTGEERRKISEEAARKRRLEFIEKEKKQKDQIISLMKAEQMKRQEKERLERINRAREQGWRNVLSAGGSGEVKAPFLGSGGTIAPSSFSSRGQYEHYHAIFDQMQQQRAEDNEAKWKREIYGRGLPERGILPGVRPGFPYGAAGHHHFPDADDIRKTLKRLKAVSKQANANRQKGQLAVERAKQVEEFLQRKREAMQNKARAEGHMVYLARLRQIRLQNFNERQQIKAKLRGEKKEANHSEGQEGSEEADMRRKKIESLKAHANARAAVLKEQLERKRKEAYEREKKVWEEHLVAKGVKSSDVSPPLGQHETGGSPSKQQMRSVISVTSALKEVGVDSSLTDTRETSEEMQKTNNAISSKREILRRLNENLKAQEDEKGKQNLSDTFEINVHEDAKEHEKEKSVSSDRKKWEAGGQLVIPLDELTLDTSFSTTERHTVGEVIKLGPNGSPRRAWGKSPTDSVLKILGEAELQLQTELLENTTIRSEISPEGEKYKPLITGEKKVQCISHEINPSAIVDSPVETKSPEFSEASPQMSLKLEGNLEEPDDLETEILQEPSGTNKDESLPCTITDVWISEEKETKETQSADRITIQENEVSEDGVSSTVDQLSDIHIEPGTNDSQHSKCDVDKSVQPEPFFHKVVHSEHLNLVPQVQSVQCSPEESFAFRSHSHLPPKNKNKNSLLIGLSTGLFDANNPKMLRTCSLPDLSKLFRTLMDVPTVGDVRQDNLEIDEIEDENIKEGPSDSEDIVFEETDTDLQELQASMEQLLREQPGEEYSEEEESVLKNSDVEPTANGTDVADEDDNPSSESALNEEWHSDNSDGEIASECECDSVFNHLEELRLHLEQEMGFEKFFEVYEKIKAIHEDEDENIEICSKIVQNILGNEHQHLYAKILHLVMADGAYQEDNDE
To be noted: at 0.1 µM.

For assay [13], the target named is T5, Serine/threonine-protein kinase Nek1 (Homo sapiens). To be noted: at 1 µM.
The target of assay [14] is T6, Serine/threonine-protein kinase Nek2 (Homo sapiens) (UniProt P51955).
T6 sequence (whole entry): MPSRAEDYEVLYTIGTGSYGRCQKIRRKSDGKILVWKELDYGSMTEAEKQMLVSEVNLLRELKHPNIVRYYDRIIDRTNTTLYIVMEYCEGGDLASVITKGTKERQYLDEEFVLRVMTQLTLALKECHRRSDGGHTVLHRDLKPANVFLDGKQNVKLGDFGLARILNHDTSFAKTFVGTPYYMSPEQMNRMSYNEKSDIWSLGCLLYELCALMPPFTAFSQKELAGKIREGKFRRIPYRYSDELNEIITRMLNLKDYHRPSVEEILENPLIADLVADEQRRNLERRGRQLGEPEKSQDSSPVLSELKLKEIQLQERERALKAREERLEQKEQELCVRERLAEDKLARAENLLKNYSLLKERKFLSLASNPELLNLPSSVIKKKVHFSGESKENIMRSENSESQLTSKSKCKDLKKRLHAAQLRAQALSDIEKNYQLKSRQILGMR
To be noted: at 0.1 µM.

The target in assay [15] is T6, Serine/threonine-protein kinase Nek2 (Homo sapiens). To be noted: at 1 µM.
Assay [16] deals with Serine/threonine-protein kinase Nek6 (Homo sapiens) (UniProt Q9HC98). The settings on record: at 0.1 µM.
Sequence of Serine/threonine-protein kinase Nek6 (Homo sapiens) (Q9HC98 whole entry): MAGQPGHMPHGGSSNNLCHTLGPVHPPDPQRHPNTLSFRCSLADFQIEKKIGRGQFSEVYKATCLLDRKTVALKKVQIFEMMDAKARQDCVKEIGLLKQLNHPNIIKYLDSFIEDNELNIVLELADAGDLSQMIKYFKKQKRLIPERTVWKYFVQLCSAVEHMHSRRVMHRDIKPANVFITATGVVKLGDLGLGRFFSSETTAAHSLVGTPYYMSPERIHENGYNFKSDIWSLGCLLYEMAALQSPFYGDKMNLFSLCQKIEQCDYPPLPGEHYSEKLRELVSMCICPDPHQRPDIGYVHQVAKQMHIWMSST
For assay [17] the target is unchanged. To be noted: at 1 µM.
For assay [18], the target named is Serine/threonine-protein kinase Nek7 (Homo sapiens) (UniProt Q8TDX7). The settings on record: at 0.1 µM.
Sequence of Serine/threonine-protein kinase Nek7 (Homo sapiens) (Q8TDX7 whole entry, looked up): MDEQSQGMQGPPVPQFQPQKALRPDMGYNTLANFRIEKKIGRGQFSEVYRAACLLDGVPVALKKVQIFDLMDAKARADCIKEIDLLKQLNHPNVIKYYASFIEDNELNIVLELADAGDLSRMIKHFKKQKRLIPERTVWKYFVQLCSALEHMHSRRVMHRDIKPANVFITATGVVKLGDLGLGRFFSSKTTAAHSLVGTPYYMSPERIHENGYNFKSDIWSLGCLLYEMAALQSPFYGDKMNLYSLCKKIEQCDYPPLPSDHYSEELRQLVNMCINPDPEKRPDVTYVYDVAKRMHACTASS
Assay [19] has the same target. The settings on record: at 1 µM.
Assay [20] has as its target T7, Serine/threonine-protein kinase Nek9 (Homo sapiens) (UniProt Q8TD19).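 Further: reported value is the mean percent inhibition of NEK9.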
T7 sequence (whole entry): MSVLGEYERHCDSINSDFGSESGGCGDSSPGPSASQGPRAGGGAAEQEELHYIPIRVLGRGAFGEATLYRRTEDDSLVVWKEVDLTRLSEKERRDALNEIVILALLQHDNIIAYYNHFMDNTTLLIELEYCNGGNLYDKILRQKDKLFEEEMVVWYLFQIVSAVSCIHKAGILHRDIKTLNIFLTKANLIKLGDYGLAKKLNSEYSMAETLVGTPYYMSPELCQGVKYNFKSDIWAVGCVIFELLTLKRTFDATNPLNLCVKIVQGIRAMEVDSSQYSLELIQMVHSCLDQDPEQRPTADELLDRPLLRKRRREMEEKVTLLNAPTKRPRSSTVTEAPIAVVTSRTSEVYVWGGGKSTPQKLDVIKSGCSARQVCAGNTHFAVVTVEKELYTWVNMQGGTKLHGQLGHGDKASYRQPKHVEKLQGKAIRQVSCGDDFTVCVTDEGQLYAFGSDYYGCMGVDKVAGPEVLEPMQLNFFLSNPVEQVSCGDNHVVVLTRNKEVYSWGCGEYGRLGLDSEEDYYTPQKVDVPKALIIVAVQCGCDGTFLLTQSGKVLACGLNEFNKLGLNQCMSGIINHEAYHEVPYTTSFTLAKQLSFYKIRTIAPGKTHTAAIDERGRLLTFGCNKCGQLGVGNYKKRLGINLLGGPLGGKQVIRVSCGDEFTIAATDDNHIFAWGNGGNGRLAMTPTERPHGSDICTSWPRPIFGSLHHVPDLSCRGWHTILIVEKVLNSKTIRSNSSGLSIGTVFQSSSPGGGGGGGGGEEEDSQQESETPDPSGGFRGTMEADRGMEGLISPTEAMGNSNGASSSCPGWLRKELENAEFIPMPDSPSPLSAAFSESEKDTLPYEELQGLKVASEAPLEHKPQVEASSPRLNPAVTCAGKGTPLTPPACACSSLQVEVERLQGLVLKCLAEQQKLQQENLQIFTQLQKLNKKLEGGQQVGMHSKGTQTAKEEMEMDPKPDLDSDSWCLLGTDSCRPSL
The settings on record: at 0.1 µM.

Sequence of Sphingosine kinase 1 (Homo sapiens) (Q9NYA1 whole entry): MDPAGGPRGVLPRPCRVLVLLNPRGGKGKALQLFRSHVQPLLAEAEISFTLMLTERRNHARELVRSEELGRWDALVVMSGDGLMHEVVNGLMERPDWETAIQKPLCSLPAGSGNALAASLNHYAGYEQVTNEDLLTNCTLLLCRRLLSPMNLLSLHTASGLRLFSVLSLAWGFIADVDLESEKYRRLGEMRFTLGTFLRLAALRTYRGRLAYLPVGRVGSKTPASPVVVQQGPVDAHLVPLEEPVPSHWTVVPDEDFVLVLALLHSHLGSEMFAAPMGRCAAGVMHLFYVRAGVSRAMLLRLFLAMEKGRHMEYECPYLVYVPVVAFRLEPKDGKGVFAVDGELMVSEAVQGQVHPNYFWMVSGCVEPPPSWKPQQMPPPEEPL

In general, inhibition refers to the relative decrease from the control value, in per cent. For the molecule `CCS(=O)(=O)c1ccc(OC)c(Nc2ncc(-c3cccc(F)c3)o2)c1`, the inhibition in [1] was 0.12%; in assay [2], -0.46%; in assay [3], 0%; in assay [4], 15.4%; in [5] it was 46.8%; in [6], 9.53%. In addition, the inhibition in assay [7] came out at 11%; in [8], 6.88%; in assay [9] it was 9.91%; in assay [10] it was 10.8%; in [11], 8.87%; in [12], 4.05%. The inhibition is 5.27% in assay [13]; 6.14% in [14]; 7.08% in assay [15]; -1.8% in assay [16]; 1.24% in assay [17]; 4.07% in [18]. The inhibition in assay [19] came out at 0.27%; in assay [20], 7.49%.
